Screens (PubChem BioAssay)
An excerpt weighted towards active compounds, which were near 19% of everything screened.
DT40 TDP1 no CPT = qHTS for Inhibitors of human tyrosyl-DNA phosphodiesterase 1 (TDP1): qHTS in cells in absence of CPT; hit rate 15% among 420,000; DT40 Tdp1-/- hTDP1 cells, no CPT, ATP luminescence, 48 h; AID 686978, 2013; Potency, µM (top dose mostly 46.2 µM), most hits filed as inhibitors; note: nearly all actives have a fitted effect of over 55% in size
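Compound effects on proliferation are scored in DT40 Tdp1-/-;hTDP1 cells in the absence of CPT. ATP levels (CellTiter-Glo luminescence) are recorded after a ≥48 hr, 37 °C incubation.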
HT1080 IDH1KD tx = toxicity to HT-1080 IDH1 knockdown cells (counter line). Potency, µM (top dose mostly 46.1 µM), usual class: cytotoxic. hit rate 2% among 360,000. HT-1080 IDH1 knockdown viability, ATP luminescence, 48 h
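IDH1KD HT-1080 cells, 750/well, RPMI + 5% FBS; compound pinned after 2 h settling; 48 h, 37 °C; CellTiter-Glo luminescence; % activity normalised to DMSO and no-cell wells; curves fitted, classed by r2 and efficacy.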
IL-1B inflam inh = blocks inflammasome-driven IL-1 beta release; THP-1 LPS/ATP IL-1B secretion, AlphaLISA, 16 h; stronger effect = lower value; activity change, % at 57.5 µM; hit rate 4.7% among 360,000; AID 743279; in the data active = activity change below about -50%; inconclusive = mostly about -30% to -49%
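THP-1 cells pretreated 1 hr with compounds (up to 57.5 uM final), then stimulated with LPS (250 ng/mL final) plus ATP (1.25 mM final); secreted IL-1B measured by AlphaLISA after 16 hr, decreased signal indicating inhibition.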
HT1080-NT tox = kills 2HG-producing HT-1080-NT fibrosarcoma cells; HT-1080-NT fibrosarcoma viability, CellTiter-Glo ATP luminescence, 48 h; Potency, µM (doses to about 46.1 µM), usual class: cytotoxic; hit rate 1.6% among 360,000; AID 686970;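 note: NT is the 2HG producing partner of a matched IDH1 knockdown line; nearly all actives have a fitted effect of over 55% in size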
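Read-out is CellTiter-Glo luminescence after 10 minutes at room temperature, following 48 hours' compound treatment of HT-1080-NT cells (750 cells/well, RPMI, 5% FBS, 37 degrees C).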
DT40 TDP1 CPT = DT40-hTDP1 cell growth loss with CPT. chicken DT40 Tdp1-/-;hTDP1 cells + 20 nM CPT, ATP luminescence, 48 h. Potency, µM (series often up to 46.2 µM), usual class: inhibitors. hit rate 12% among 420,000; note: nearly all actives have a fitted effect of over 55% in size
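Chicken DT40 Tdp1-/- cells stably complemented with human TDP1 were seeded at 400 cells/well in medium containing 20 nM camptothecin, exposed to pin-transferred compounds, and grown at 37 °C for at least 48 hr. Viability was read as ATP luminescence.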
Hits are given with their value; 0 = inactive; ? = inconclusive; - = no result shown; [ ] = remark or other dose. Unless noted, calls come from the whole dose curve; as a rule, active = well fitted curve in the direction sought with a large enough effect; inconclusive = small, poorly fitted or top-dose-only effect, or another doubt; inactive = no such curve, though single readings can be large; an effect the other way counts as inactive or inconclusive.

SMILES	DT40 TDP1 no CPT	HT1080 IDH1KD tx	IL-1B inflam inh	HT1080-NT tox	DT40 TDP1 CPT
CCc1ccc(-n2nc(C)c3c(C(=O)Nc4ccc(Cl)cc4)cc(C)nc32)cc1	13µM	-	-	-	?
CC(C)(C)c1ccc(S(=O)(=O)NC(=O)C2(C)CCN2C(=O)Cc2ccc(-c3ccccc3)cc2)cc1 (centres undefined)	0	?	0	?	0
CCOC(=O)N1CCN(c2c(F)cc3[nH]c(=S)[nH]c3c2Br)CC1	18µM	?	0	16µM	?
CC1CCCCN1CCCNC(=O)Cn1ncc2c3ccccc3n(Cc3ccccc3F)c2c1=O (centres undefined)	18.4µM	-	-	-	?
Cc1ccc(SCC(=O)OCC(=O)NC(C)c2ccc(Br)cc2)cc1 (centres undefined)	0	0	0	0	0
Cc1cc(NC(=O)C2CC2)ccc1NC(=O)c1cccs1	0	0	?	0	0
CC(=NO)C1CCC2C3CCC4=CC(=NO)CCC4(C)C3C(O)CC12C (centres undefined)	16.4µM	0	0	0	13µM
O=C(NCC(O)CO)c1ccc2[nH]c3ccccc3c2c1 (centres undefined)	0	0	0	0	0
Cn1cc(C(=O)NCCN2CCN(c3cccc(Cl)c3)CC2)c2c3ccccc3n(C)c2c1=O	14.6µM	0	0	0	25.9µM
O=C1c2[nH]nc(-c3ccccc3O)c2C(c2ccccc2)N1Cc1ccco1 (centres undefined)	21µM	?	0	?	23µM
O=C(c1cccs1)N1CCCc2cc(NS(=O)(=O)c3ccc(F)cc3F)ccc21	9.2µM	-	-	-	21µM
O=C(NC1CCCCC1)c1ccc2c(c1)N(Cc1ccccc1)C(=O)c1ccccc1S2	0	-	-	-	0
O=C(Nc1ccc2c(c1)OCCO2)C(c1ccnc2ccccc12)n1c(=O)c(-c2ccco2)nc2ccccc21 (centres undefined)	15µM	0	0	0	7.3µM
Cc1cc(C(=O)COC(=O)c2ccc3c(c2)OCO3)c(C)n1CC1CCCO1 (centres undefined)	0	?	0	0	0
CC1CCN(S(=O)(=O)c2ccc3[nH]cc(C(=O)NCc4ccc(F)cc4)c(=O)c3c2)CC1	0	-	-	-	0
O=C(CSc1nnc(C2CC2)n1C1CC1)c1ccc(Br)s1	0	0	0	0	0
O=C(c1cccs1)n1nc(-c2ccccc2)nc1NCc1ccco1	?	0	0	0	21µM
COc1ccc(NC(=O)CN2CCC(C(=O)c3ccc(F)cc3)CC2)c(OC)c1	21µM	0	0	0	?
CC1NC(=O)c2cccnc2-n2c1nc1cc(F)c(F)cc1c2=O (centres undefined)	0	0	0	0	0
CCC(=O)NC(C)C(c1cccs1)N1CCN(c2ccccc2)CC1 (centres undefined)	0	0	0	0	?
COc1ccc(-c2nc(SCC(=O)Nc3ccc4c(c3)OCCO4)c(-c3ccc(F)cc3)[nH]2)cc1OC	21µM	-	-	-	?
Cc1ccc2nc3c(cc(C(=O)NCc4ccco4)c(=N)n3Cc3ccco3)c(=O)n2c1	20.6µM	0	0	0	?
COc1cc2c(cc1OC)C(c1ccccc1)=NCC2	?	0	0	0	0[9.04 µM]
Cc1ccc(-n2ncc(C(=O)NCC3CCN(C4CCCC4)C3)c2C2CCN(C(=O)OC(C)(C)C)CC2)cc1 (centres undefined)	?	?	0	23µM	?
O=C(NCCOc1ccccc1F)C1CCC(=O)N(CC2CCCCC2)C1 (centres undefined)	0	0	0	0	0
SMILES	DT40 TDP1 no CPT	HT1080 IDH1KD tx	IL-1B inflam inh	HT1080-NT tox	DT40 TDP1 CPT
Cc1c(-n2c(SC(C)C(=O)NC(N)=O)nc3ccccc3c2=O)c(=O)n(-c2ccccc2)n1C (centres undefined)	0	0	0	0	0
CCS(=O)(=O)c1ccc(O)c(NC(=O)/C=C/c2ccccc2)c1	0	0	0	0	0
COc1cccc(/C=C/c2nc(C#N)c(NCCc3ccccc3)o2)c1	15µM	-	-	-	?
COc1cccc(-c2csc(NC(=O)C3CC3)n2)c1	6.5µM	0	0	0	5.2µM
CN1C2CCC1CC(NC(=O)CSCc1ccc(Cl)cc1Cl)C2 (centres undefined)	?	?	0	0	?
O=C(COc1ccccc1Cl)NCc1ccco1	0	0	0	0	0
CN1CCN(C(=O)c2ccc(S(=O)(=O)c3ccc(Br)cc3)cc2)CC1	18.4µM	0	0	0	?
COc1cc(-c2nc3ccc(Cl)cn3c2Nc2ccc3c(c2)OCO3)ccc1O	13µM	-	-	-	15µM
